In PubChem BioAssay AID623911 (Vanderbilt High Throughput Screening Facility, 2012):
In all, about 2,100 compounds went through this assay and about 770 (37%) were called active. This is one part of the list. A number with no mark means an inactive call.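 The calls were made as follows: active = by-eye trace score of 1 for enhancers or -1 for inhibitors, so actives lie on both sides (some results past the limit were not filed as active); inactive = score 0, or 3 fluorescent, or 4 baseline rise.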

Each compound was assayed against G protein-activated inward rectifier potassium channel 2 (Homo sapiens) + G protein-activated inward rectifier potassium channel 1 (Homo sapiens) (UniProt P48051+P48549) (assay: GIRK1/2 thallium flux modulators, retest, confirmation, cell-based, HEK293 rmGlu8/hGIRK1/2, FluoZin-2 (AID 623911)). Conditions: HEK293 rmGlu8/hGIRK1/2, thallium flux FluoZin-2; actives lie on both sides; glutamate co-added at its EC20 level.
Sequence of G protein-activated inward rectifier potassium channel 2 (Homo sapiens) + G protein-activated inward rectifier potassium channel 1 (Homo sapiens) (P48051 whole entry, looked up): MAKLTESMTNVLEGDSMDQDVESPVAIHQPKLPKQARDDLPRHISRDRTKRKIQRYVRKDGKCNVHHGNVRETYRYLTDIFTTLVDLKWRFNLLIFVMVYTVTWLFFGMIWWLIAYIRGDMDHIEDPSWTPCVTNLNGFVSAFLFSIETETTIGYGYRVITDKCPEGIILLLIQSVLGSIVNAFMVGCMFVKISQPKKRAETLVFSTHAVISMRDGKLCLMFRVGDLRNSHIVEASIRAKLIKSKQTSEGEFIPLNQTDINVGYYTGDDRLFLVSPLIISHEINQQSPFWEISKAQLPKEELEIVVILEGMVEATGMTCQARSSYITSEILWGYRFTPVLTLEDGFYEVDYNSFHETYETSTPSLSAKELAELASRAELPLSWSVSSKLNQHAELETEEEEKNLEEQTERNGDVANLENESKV
Sequence of G protein-activated inward rectifier potassium channel 2 (Homo sapiens) + G protein-activated inward rectifier potassium channel 1 (Homo sapiens) (P48549 whole entry, looked up): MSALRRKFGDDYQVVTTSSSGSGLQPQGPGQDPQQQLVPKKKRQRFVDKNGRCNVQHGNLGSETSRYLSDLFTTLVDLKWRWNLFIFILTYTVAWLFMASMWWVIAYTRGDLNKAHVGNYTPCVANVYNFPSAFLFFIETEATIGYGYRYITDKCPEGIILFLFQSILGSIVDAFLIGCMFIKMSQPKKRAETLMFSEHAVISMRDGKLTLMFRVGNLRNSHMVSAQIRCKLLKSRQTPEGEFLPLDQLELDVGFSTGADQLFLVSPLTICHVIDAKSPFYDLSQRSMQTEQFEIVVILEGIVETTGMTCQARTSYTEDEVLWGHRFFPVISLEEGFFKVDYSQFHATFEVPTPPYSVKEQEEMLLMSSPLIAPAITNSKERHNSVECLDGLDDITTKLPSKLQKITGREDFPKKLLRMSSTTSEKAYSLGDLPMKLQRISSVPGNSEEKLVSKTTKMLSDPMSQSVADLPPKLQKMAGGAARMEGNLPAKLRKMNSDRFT
Work on `Cc1ccc(NC(=S)N/N=C/c2c(Cl)cccc2Cl)c(C)c1` yielded a manual score of 0. In the case of `S=C(N/N=C/c1ccccc1Cl)Nc1ccccc1`, the manual score is reported as 0.5. `Cc1ccc(NC(=O)c2ccc(COc3ccc4c(c3)CCC4)cc2)c(C)c1` showed a manual score of 0. `Cn1ncc2cc(NC(=S)NC(=O)c3ccccc3)ccc21` gave a manual score of 0. For `O=C(NC(=S)NCCc1ccccc1)c1ccco1`, the manual score was 1 (active). In the case of `Cc1[nH]c2ccccc2c1CN1CCc2ccccc2C1`, the manual score is reported as 0. In the case of `Cc1ccc(NC(=O)CSc2nccn2C)cc1S(=O)(=O)N1CCOCC1`, the manual score is reported as 0. With `O=C(N/N=C/c1ccccn1)c1ccc(Br)cc1` the manual score was 1 (active). In the case of `CCOc1cc(C)nc(N2CCN(C3CCCCC3)CC2)n1`, the manual score is reported as -1 (active). `CC(C)(C)c1ccc(OCCON2C(=O)CCC2=O)c(Cl)c1` showed a manual score of 0. Work on `COc1ccc(CC(=O)Nc2cc(=O)n(C)c(=O)n2C)cc1` yielded a manual score of 0. Work on `CC(CCc1ccccc1)NC(=O)N1CCOCC1` (stereo not given) yielded a manual score of 0. Compound `COc1ccc(-c2nn(-c3ccccc3)cc2/C=N/n2cnnc2)cc1OC` has a manual score of 0. With `CC(C)n1c(CCC(=O)O)ccc1-c1ccccc1` the manual score was 0. For `CCN(CC)CC(O)COCCC12CC3CC(CC(C3)C1)C2` (stereo not given), the manual score was -1 (active). In the case of `CN(C)c1nc2n(c(=O)n1)C(C#N)CS2` (stereo not given), the manual score is reported as 0. In the case of `CCOC(=O)CSc1nc2ccc(Nc3nc(N4CCOCC4)nc(N4CCOCC4)n3)cc2s1`, the manual score is reported as 0. `Cc1cc(C(=O)CSc2nnc(-c3ccncc3)n2-c2ccccc2)c(C)n1C` was tested, and the manual score was 0. `CCCCn1c(SCC(=O)/C(C#N)=C(\C)N)nc2ccccc2c1=O` showed a manual score of 0.5. With `CCOC(=O)c1sc2ncnc(NCc3ccco3)c2c1C` the manual score was 1 (active). With `CCOc1ccc(OCCSc2nc3ccccc3[nH]2)cc1` the manual score was 1 (active). In the case of `Cc1ccc(C(=O)CC(=O)COc2ccc(Cl)cc2C)cc1`, the manual score is reported as 1 (active). In the case of `CC1CCc2c(sc(NS(=O)(=O)c3ccccc3)c2C(=O)OC(C)C)C1` (stereo not given), the manual score is reported as 0. With `Cc1ccc(NC(=O)COC(=O)CCC(=O)c2ccc(Cl)cc2)cc1S(=O)(=O)N(C)C` the manual score was 1 (active). `S=c1[nH]c2cc(Cl)ccc2s1` was tested, and the manual score was 1 (active). `COc1ccccc1N=Cc1nc(-c2ccccc2)oc1OC(C)=O` gave a manual score of 0. For `CSc1cccc(NC(=O)CN(c2ccc(C)cc2C)S(C)(=O)=O)c1`, the manual score was 1 (active). `CCOC(=O)CN1NC2(CCC(C(C)(C)C)CC2)NC1=S` (stereo not given) showed a manual score of 0. `CCC(C)NC(=O)CSc1nc2ccccc2c(=O)n1Cc1ccc(OC)cc1` (stereo not given) showed a manual score of 0. Compound `COc1ccc(C(=O)N/N=C/c2ccc3cccc(OCc4ccccc4)c3n2)cc1` has a manual score of 0. In the case of `CCCSc1nnc(Nc2ccccc2C)s1`, the manual score is reported as 1 (active). `CC(NC(=O)COc1ccccc1)C(=O)NC1=NCCS1` (stereo not given) gave a manual score of 0. In the case of `CCOC(=O)C(C(=O)OCC)c1cc(Br)c2noc3c2c1C(=O)c1ccccc1-3`, the manual score is reported as 3. With `C=CCn1c(SCC(=O)Nc2sc(C)c(C)c2C(=O)OCC)nnc1-c1sc(N)nc1C` the manual score was -1 (active). Compound `COc1ccc(N(CC(=O)NC2CCCC2)C(=O)Cn2nnc(-c3ccc(C)cc3)n2)cc1` has a manual score of 0. Work on `Cn1c2ccccc2c2cc(C(=O)NNS(=O)(=O)c3ccc(F)cc3)sc21` yielded a manual score of 0. `CCOc1ccccc1C1CC(=O)NC(SCC)=C1C#N` (stereo not given) showed a manual score of 0. In the case of `S=C(Nc1ccccc1)Nc1cc(Cl)ccc1Oc1ccccc1`, the manual score is reported as 0. `Cc1ccc(-c2nnc(SCC(=O)Nc3cccc(C(=O)N4CCOCC4)c3)n2C)cc1` was tested, and the manual score was -0.5. For `CCCc1ccc(C(=O)N2CCN(c3ccccc3OCC)CC2)cc1`, the manual score was -1 (active). `O=C(N/N=C/c1ccc([N+](=O)[O-])s1)c1cccc(Br)c1` showed a manual score of 0. With `O=C(Nn1cnnc1)c1cc2cc(Br)ccc2oc1=O` the manual score was 0. `COc1cccc(NC(=S)N/N=C2/CCCCc3ccccc32)c1` showed a manual score of 0.5. `Cc1ccc(NC(=O)Cn2cccc2)cc1Cl` gave a manual score of 0. In the case of `Cc1ccc2nc(-c3ccc(O)cc3)c(Nc3ccc4c(c3)OCCO4)n2c1`, the manual score is reported as -1 (active). Compound `COC(=O)c1ccc(C(=O)OC)c(NC(=O)CSc2nc(-c3ccco3)cc(C(F)(F)F)n2)c1` has a manual score of -0.5. With `CCOC(=O)Cc1csc(NC(=S)NC(=O)c2ccccc2)n1` the manual score was 1 (active). `CN(C)Cc1cc(C(C)(C)C)c(O)c(C(C)(C)C)c1` was tested, and the manual score was -1 (active). With `COc1ccc(CN(C)CC(=O)NC(=O)NCc2ccccc2)cc1OC` the manual score was 0. For `CN(C)S(=O)(=O)c1cccc(NC(=S)Nc2ccc(Cl)cc2Cl)c1`, the manual score was 1 (active). Compound `O=C(C1CCC(Cn2c(=S)[nH]c3ccccc3c2=O)CC1)N1CCN(c2ccccc2)CC1` (stereo not given) has a manual score of 0. `O=C(Nc1nnc(-c2ccco2)o1)c1ccc2ccccc2c1` was tested, and the manual score was 1 (active). In the case of `CC1=NN(C(N)=S)C(=O)C1N=Nc1ccccc1C` (stereo not given), the manual score is reported as 1 (active). For `CCOC(=O)N1CCN(C(=O)c2oc3ccc(S(=O)(=O)N4CC(C)CC(C)C4)cc3c2C)CC1` (stereo not given), the manual score was -1 (active). With `CN(C)CCCOc1nc2c(c(=O)n(C)c(=O)n2C)n1C` the manual score was 0. In the case of `CO/N=C(\Cn1ncc(N2CCCC2)c(Cl)c1=O)c1ccc(Cl)cc1`, the manual score is reported as -1 (active). For `CC1CCCCC1n1c(=S)[nH]c2ccccc2c1=O` (stereo not given), the manual score was 1 (active). For `Cc1ccccc1OCC(=O)N/N=C/c1cccn1C`, the manual score was 1 (active). `C=C(C)CNC(=S)N/N=C1\CCCCc2ccccc21` showed a manual score of 0. `CCC1(C)Cc2c(sc3c2c(=O)n(C)c2nnc(SCc4ccc5c(c4)OCO5)n32)CO1` (stereo not given) was tested, and the manual score was 0. `Cc1oncc1C(=S)Nc1ccccc1` gave a manual score of 0. In the case of `CCN(CC(=O)c1c(N)n(C)c(=O)n(C)c1=O)c1cccc2ccccc12`, the manual score is reported as 0. `CCOC(=O)C(CC)Sc1nnc2cc(C)c3ccccc3n12` (stereo not given) was tested, and the manual score was 0. `CN1C2C=C3C(C#N)=C(N)C(C#N)(C#N)[C@@H](c4ccsc4)[C@@H]3C1CC2` (stereo not given in full) showed a manual score of -0.5. For `Cc1ccc(Cn2c(SCC(=O)N3CC(=O)Nc4ccccc43)nc3ccccc3c2=O)cc1`, the manual score was 0. `CCCCOc1ccc(C(=O)OC2CC(C)N(C)CC2C)cc1` (stereo not given) was tested, and the manual score was -1 (active). With `CCCN1C(=O)/C(=C/c2ccc(N3CCCC3)c(C)c2)NC1=S` the manual score was 3. `CC1CCCC(NC(=S)NC(=O)c2ccccc2Br)C1C` (stereo not given) showed a manual score of 0. In the case of `CCn1nc(C(=O)OCC(=O)c2c[nH]c3ccccc23)c2ccccc2c1=O`, the manual score is reported as 0. Work on `CCC(=O)c1ccc(N2CCN(C(=O)c3cc([N+](=O)[O-])ccc3N3CCN(C)CC3)CC2)c(F)c1` yielded a manual score of 0. `CCN(CC)c1ccc2cc(-c3nc4ccccc4[nH]3)c(=O)oc2c1` gave a manual score of 3. In the case of `CCCCn1c(-c2csc(C(C)C)c2)n[nH]c1=S`, the manual score is reported as 0. `O=c1c(O)c(-c2cccs2)oc2ccccc12` showed a manual score of 3. Work on `NC(=O)COc1ccc(C2c3c(oc4ccccc4c3=O)C(=O)N2CC2CCCO2)cc1` (stereo not given) yielded a manual score of 0. With `CC(C)(C)CC(C)(C)NCC(O)COc1c(F)cc(Br)cc1F` (stereo not given) the manual score was -1 (active). Work on `CCCCn1c(SCc2nc(N)nc(Nc3ccccc3C)n2)nc2ccccc2c1=O` yielded a manual score of 0. Compound `CCC(C)(C)n1nnnc1C(c1ccccn1)N1CCCCC1` (stereo not given) has a manual score of 0. With `Cc1ccc(-c2[nH]nc3c2C(c2ccoc2)C(C#N)=C(N)O3)cc1C` (stereo not given) the manual score was 0. `Cc1cccc(NC(=S)NNC(=O)c2csc3c2CCCC3)c1` was tested, and the manual score was 1 (active). Compound `O=C(NC(=S)N1CCCCC1)C12CC3CC(CC(C3)C1)C2` has a manual score of 0.5. Compound `CCCc1nc2scc(-c3ccccc3)c2c(=O)n1N` has a manual score of 0. Work on `O=[n+]1c2c(n([O-])c3cc(F)c(N4CCCC4)cc31)CCCC2` yielded a manual score of 3. For `N#C/C(=N\Nc1ccc(Cl)cc1)C(=O)c1ccccc1`, the manual score was -1 (active). In the case of `CC1CC2=C(CC1/C=N/NC(N)=S)C(C)(C)CCC2` (stereo not given), the manual score is reported as 0. `CCc1cc(-c2n[nH]c(=S)n2C(C)c2ccccc2)cs1` (stereo not given) showed a manual score of -0.5. In the case of `COc1ccc(Nc2nnc(Cc3ccccc3)c(=O)[nH]2)c(OC)c1`, the manual score is reported as 1 (active). In the case of `S=C(NN=C(C1CC1)C1CC1)Nc1ccccc1`, the manual score is reported as 0. `O=c1c2ccc(Cl)cc2nc(-c2cccc(C(F)(F)F)c2)n1O` was tested, and the manual score was 1 (active). For `CCOC(=O)Cc1csc(NC(=S)NC(=O)c2ccccc2Br)n1`, the manual score was 1 (active). For `CCCCCCCCCn1c2c(c(=N)c3c1CCC3)CCC2`, the manual score was -1 (active). `CCOC(=O)c1c(NC(=S)Nc2ccccc2)sc2c1CCCCC2` was tested, and the manual score was 0. With `N[C@@H](Cc1ccccc1)c1nnc(SCc2ccccc2F)o1` the manual score was 0. `COc1ccc(NC(=O)Nc2ccccc2OC)cc1` was tested, and the manual score was 0. Compound `CCSc1nnc(NC(=O)C(Cc2ccccc2)n2cccc2)s1` (stereo not given) has a manual score of 0. `CC(=O)Nc1ccc(NC(=O)CSc2nccn2Cc2ccccc2)cc1` showed a manual score of 0. In the case of `CCOc1ccc2nc(/N=C/c3c(C)[nH]n(-c4ccccc4)c3=O)sc2c1`, the manual score is reported as 1 (active). `O=C(CN1CCOCC1)Nc1ccc(C2CCCCC2)cc1` was tested, and the manual score was 1 (active). With `CCCn1nc2cc(C(=O)NCCc3ccc(C)cc3)ccc2c1OCC` the manual score was 0. With `Oc1cccc(NC(=S)Nc2ccc(SC(F)F)cc2)c1` the manual score was 1 (active). For `COC(=O)C1=NN(C(=O)c2ccc(C)cc2)C(O)(c2ccc(Cl)cc2)C1` (stereo not given), the manual score was 1 (active). Compound `Cn1cccc1-c1nc2ccc(NC(=O)c3cccs3)cc2[nH]1` has a manual score of 0. Compound `CCn1c(-c2ccc(-c3ccccc3)cc2)c[nH]c1=S` has a manual score of 0. In the case of `Cc1ccccc1C(=O)NNC(=O)C(=O)Nc1cccc(Cl)c1C`, the manual score is reported as 1 (active). With `C=CCN1CCN(C(c2ccc(Cl)cc2)c2nnnn2CCc2ccc(OC)c(OC)c2)CC1` (stereo not given) the manual score was -1 (active). `C=CCNC(=S)NNC(=O)COc1ccc(Cl)cc1Cl` was tested, and the manual score was 0. With `O=C(NC(=S)Nc1ccccn1)c1ccco1` the manual score was 1 (active). Compound `O=C(Nc1nnc(-c2ccc(Cl)cc2)o1)c1ccc(N2C(=O)CCC2=O)cc1` has a manual score of 0. `COCCCNCCCOc1ccc(Cl)cc1Br` gave a manual score of 0. For `CC1(C)CC(=O)C2=C(C1)OC(/N=C/N1CCOCC1)=C(C#N)C2c1ccccc1` (stereo not given), the manual score was -1 (active). `O=C(O)c1cccc(Nc2nc(N3CCOCC3)nc(N3CCOCC3)n2)c1` was tested, and the manual score was 0.
